# From PubChem BioAssay (NCI)
# About 83,000 compounds went through this panel and 20% of them were active in at least one assay; those are over-represented in the sample as a whole.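 Each cell line was grown in a 96-well plate and treated with one concentration of compound for 48 hours. Values below 10 were considered active.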 The source made the active and inactive calls.
# Test system: CAKI-1 renal
# Assay: NCI-60 one-dose screen, 48 h (100 = growth as untreated, 0 = no growth, -100 = all killed)
# Details: 10 µM unless noted
# Protocol: Growth inhibition of the CAKI-1 human tumor cell line is measured as a screen for anti-cancer activity. Cells are grown in 96 well plates and exposed to the test compound for 48 hours. Compounds are tested at a single concentration, which is 10^-5 M for most compounds. The reported endpoint is percent growth (GI% or GIPRCNT), where numbers from 0 - 100% represent growth inhibition, and numbers from -100% - 0 represent cell death. For example, a value of 40 represents 60% growth inhibition. A value of 0 means no net growth occurred over the course of the experiment. A value of -40 indicates 40% of cells at the beginning of the experiment died by the end of the experiment. A value of -100 means all cells are dead at the end of the experiment.
# NCI-60 Human Tumor Cell Lines Screen was performed using the standard one-dose NCI protocol, which is described in more detail at https://dtp.cancer.gov/discovery_development/nci-60/default.htm.
# Compounds with GIPRCNT values below 10 were considered active. Activity score was based on GIPRCNT using the following formula: […]
# Score is 0 for GIPRCNT values of 100 or above, 50 for GIPRCNT values of 0, and 100 for GIPRCNT values of -100.
row,Compound,growth
1,CCCCn1c(-c2ccc(C(=O)O/N=C(\N)c3ccc(OC)cc3)cc2)nc(-c2ccccc2)c1-c1ccccc1,-46.3% (active)
2,O=c1[nH][n+](-c2ccc(Br)cc2)no1,18.5% (inactive)
3,O=C1/C(=C/c2ccc(F)cc2)Sc2c(Br)cccc21,81.5% (inactive)
4,S=c1nc(-c2ccccc2)oc(=NC2CCCCC2)n1C1CCCCC1,75.4% (inactive)
5,Nc1nn(C(=O)Nc2ccc(Cc3ccccc3)cc2)c2ccc(Cl)cc12,44% (inactive)
6,CN(C)c1ccc2nc3ccc(=[N+](C)C)c([N+](=O)[O-])c-3sc2c1,43.1% (inactive)
7,COc1ccc2c(c1)/C(=C/c1sc(=S)n(Cc3ccco3)c1O)C=N2,39.3% (inactive)
8,O=C(CCCCCCSc1nc(-c2ccccc2)cc(-c2ccccc2)n1)NO,13.7% (inactive)
9,O=C(Nc1ccc(Br)cc1F)c1cc(Br)ccc1O,2.12% (active)
10,COc1ccc(C(=O)COC(=O)[C@H](C[Se][Se]C[C@H](NC(=O)c2ccc(Br)cc2F)C(=O)OCC(=O)c2ccc(OC)cc2)NC(=O)c2ccc(Br)cc2F)cc1,-83.2% (active)
11,CCN(CC)Cc1cc(Nc2c3ccc(Cl)cc3nc3ccc(OC)cc23)ccc1O,69.8% (inactive)
12,O=C(O)C(c1ccccc1)N1C(=O)CSC1=S (stereo not given),89.3% (inactive)
13,O=C(Nc1ccc(Cl)cc1F)c1cc(Cl)ccc1O,1.59% (active)
14,Cc1nc2ccccc2n1-c1ncnc2c1CC(C)c1ccccc1N2C (stereo not given),79.9% (inactive)
15,COc1ccc(S(=O)(=O)n2c3ccccc3n3ncc(-c4nnc(C)o4)c23)cc1,32.1% (inactive)
16,COc1nc2ccccc2cc1-c1nc2c(cnn2-c2ccccc2)c(=O)[nH]1,42.1% (inactive)
17,N#CC1=C(N)Oc2c(sc3c(Br)cccc23)C1c1ccc(Br)cc1 (stereo not given),32.8% (inactive)
18,COc1c(C2CC(=O)Nc3c2c(C)nn3-c2nc3ccccc3[nH]2)cc2c(c1OC)OCO2 (stereo not given),71.6% (inactive)
19,COc1ccc2c(c1)C(C)Cc1c(ncnc1-n1c(C)nc3ccccc31)N2C (stereo not given),25.2% (inactive)
20,O=c1c2cc(F)ccc2sc2c(N3CCNCC3)nc3ccccc3c12,-48.4% (active)

row,Compound,growth
1,CN(C)CCN1CCN(c2ncccc2C2Nc3ccccc3-n3cccc32)CC1 (stereo not given),85.4% (inactive)
2,COc1ccc(C(=S)N2CCN(c3cccc(C)c3)CC2)cc1OC,62.5% (inactive)
3,CC(=O)c1ccc(Nc2nc(C(C)=O)c(C)s2)cc1,88.2% (inactive)
4,O=C(COc1ccc(/C=C2\Cc3ccc(Cl)cc3C2=O)cc1)Nc1nc2ccccc2s1,92.3% (inactive)
5,CN1CCN(c2ccc(-c3cc4c(Nc5ccc(F)c(Cl)c5)ncnn4c3)cc2)CC1,66.8% (inactive)
6,c1ccc2c(-c3nc(-c4c[nH]c5ccncc45)cs3)c[nH]c2c1,17.1% (inactive)
7,COc1ccc(-c2cc(-c3ccc(Cl)cc3)c(C#N)c(=O)n2CCCCCC(=O)Nc2ccccc2N)cc1,7.69% (active)
8,[O-][n+]1c2ccccc2[n+]([O-])c2c3ccccc3[nH]c21,48.1% (inactive)
9,Fc1cc2c(cc1Cl)N(c1ncnc3ccc(-c4cnc5cnccn45)cc13)CC2,62.8% (inactive)
10,Cc1nc2ccccc2n1CC1C(=O)NC(=O)NC1=O,104% (inactive)
11,CCOC(=O)Cn1c(C)c(/C=N/NC(=O)c2cc3c(ccc4ccccc43)o2)c2ccccc21,47.1% (inactive)
12,CN1C(=C2C(=O)OC(C)(C)OC2=O)CCC1C(=O)NCc1ccc(Cl)cc1Cl (stereo not given),95% (inactive)
13,COc1cc(C(=O)c2cnc(-c3c[nH]c4cccc(C)c34)[nH]2)cc(OC)c1OC,6.61% (active)
14,COc1cc2oc(-c3ccc(O)cc3)cc(=O)c2c(O)c1-c1c(OC)cc(O)c2c(=O)cc(-c3ccc(O)cc3)oc12,26.9% (inactive)
15,Cc1cccc2c3c(sc12)C(c1ccc(Cl)cc1)C(C#N)=C(N)O3 (stereo not given),8.51% (active)
16,COc1ccc2sc3c(NCCCNCCO)nc4ccccc4c3c(=O)c2c1,44% (inactive)
17,O=C1NC(=O)C(c2ccccc2)(c2ccccc2)N1Cc1cn(-c2c3ccccc3nc3ccccc23)nn1,73.5% (inactive)
18,c1ccc(CO[C@H]2CO[C@H]3[C@@H]2OC[C@@H]3Oc2ccc(Nc3ncnc4ccsc34)cc2)cc1,74.7% (inactive)
19,COc1ccc(-c2cc(-c3cc(OC)c(OC)c(OC)c3)nc(N3CCOCC3)c2C#N)cc1,-22.7% (active)
20,CCc1ccc(Oc2c(-c3ccc(OCCc4cccc(C(F)(F)F)c4)cc3O)n[nH]c2C(F)(F)F)cc1,63.3% (inactive)
